Data on twelve molecules can be found in PubChem BioAssay (NCI).

Among the test systems are NCI-H23 lung; NCI-H226 lung; HOP-62 NSCLC; NCI-H460 lung; HOP-92 NSCLC; NCI-H522 lung; A549/ATCC NSCLC; 786-0 renal; COLO 205 colon; DU-145 prostate; K-562 leukemia; MALME-3M melanoma; MDA-MB-231 breast; RXF 393 renal; SF-268 CNS; SF-295 CNS; SF-539 CNS; UACC-257 melanoma; M14 melanoma; NCI-H322M lung.
What all share (assay): NCI-60 one-dose screen, 48 h (100 = growth as untreated, 0 = no growth, -100 = all killed)
Holding throughout (conditions): 10 µM unless noted

Several values for one entry are separate records, joined by “and”; a condition that tells them apart may be missing. Equal entries are not always repeated. About 83,000 compounds went through this panel and 20% of them were active in at least one assay; those are over-represented in the sample as a whole.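 96-well plates, one dose, 48 hours. Percent growth reported; active if below 10.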 Unmarked numbers belong to inactive results. Activity calls are given as the source filed them.

As for `C/C(CC(C)C)=N/NC(N)=S`, the growth was 88.8% in the test on NCI-H23 lung; 85.8% in the test with NCI-H226 lung; 99.4% in the test with HOP-62 NSCLC; 102% in the test on NCI-H460 lung; 78.2% with HOP-92 NSCLC; 95.2% in the test on NCI-H522 lung. Moreover, the growth is 83.6% in the test on A549/ATCC NSCLC; 107% in the test on 786-0 renal; 102% with COLO 205 colon; 92.2% with DU-145 prostate; 56.2% in the test with K-562 leukemia; 81.4% in the test on MALME-3M melanoma. Also, the growth with MDA-MB-231 breast was 100%; with RXF 393 renal it was 108%; in the test on SF-268 CNS, 88.8%; with SF-295 CNS, 84.3%; in the test with SF-539 CNS, 105%; in the test with UACC-257 melanoma, 74.4%. In the test with M14 melanoma, the growth was 84.4%.

As to `O=S(=O)(O)c1ccc2cc(O)ccc2c1`, the growth was 98.3% with NCI-H23 lung; 98% in the test on NCI-H226 lung; 99.7% with HOP-62 NSCLC; 102% in the test on NCI-H460 lung; 88.8% with HOP-92 NSCLC; 90% in the test on NCI-H522 lung. The growth is 111% in the test with A549/ATCC NSCLC; 104% in the test on 786-0 renal; 103% in the test on COLO 205 colon; 112% in the test with DU-145 prostate; 103% with K-562 leukemia; 101% in the test with MALME-3M melanoma. Further, the growth in the test on MDA-MB-231 breast was 108%; in the test on RXF 393 renal, 109%; in the test on SF-268 CNS it was 106%; with SF-295 CNS, 110%; in the test with SF-539 CNS, 102%; with UACC-257 melanoma it was 105%. In addition, the growth in the test on M14 melanoma is 103%.

Turning to `Cc1cccc(Cl)c1N`, the growth is 99.6% in the test on NCI-H23 lung; 118% with NCI-H226 lung; 104% in the test on HOP-62 NSCLC; 94.1% with HOP-92 NSCLC; 105% in the test with NCI-H522 lung; 96.4% in the test with A549/ATCC NSCLC. Also, the growth is 113% with 786-0 renal; 119% with COLO 205 colon; 109% in the test with DU-145 prostate; 107% with K-562 leukemia; 111% with MALME-3M melanoma; 114% in the test on MDA-MB-231 breast. In addition, the growth was 126% in the test on RXF 393 renal; 105% in the test on SF-268 CNS; 102% in the test on SF-295 CNS; 111% with SF-539 CNS; 95.5% in the test on UACC-257 melanoma; 105% with M14 melanoma.

Take `CCn1c2ccc(N(C)C)cc2c2cc(N(C)C)ccc21`: the growth is 92.1% in the test on NCI-H23 lung; 97.4% in the test on NCI-H226 lung; 90.2% with HOP-62 NSCLC; 99.8% in the test with NCI-H460 lung; 90.6% in the test with HOP-92 NSCLC; 77.3% in the test on NCI-H522 lung. Also, the growth with A549/ATCC NSCLC is 85.7%; in the test on 786-0 renal it was 102%; in the test with COLO 205 colon, 46.8%; in the test on DU-145 prostate, 108%; in the test on K-562 leukemia it was 90.6%; in the test with MALME-3M melanoma, 111%. In addition, the growth is 83.8% in the test on MDA-MB-231 breast; 97.3% in the test with RXF 393 renal; 92.8% in the test on SF-268 CNS; 104% in the test with SF-295 CNS; 100% in the test on SF-539 CNS; 93% with UACC-257 melanoma. Besides, in the test on M14 melanoma, the growth is 102%.

Turning to `O=C1C=CC(=O)N1Cc1ccco1`, the growth in the test on NCI-H23 lung is 81.7%; with NCI-H226 lung it was 97.1%; in the test with HOP-62 NSCLC it was 94.7%; with NCI-H460 lung it was 50.9%; in the test on HOP-92 NSCLC, 102%; in the test on NCI-H522 lung, 67.8%. Besides, the growth with A549/ATCC NSCLC is 92.1%; with 786-0 renal it was 104%; with COLO 205 colon, 89.2%; with DU-145 prostate it was 4.25% (active); in the test on K-562 leukemia it was 94.1%; in the test with MALME-3M melanoma it was 94.5%. In addition, the growth with MDA-MB-231 breast was 84%; in the test on RXF 393 renal, 68.6%; with SF-268 CNS it was 89.7%; in the test with SF-295 CNS, 72.2%; in the test with SF-539 CNS, 108%; in the test with UACC-257 melanoma, 104%. Moreover, the growth with M14 melanoma is 85.3%.

For `Cn1c(-c2ccccc2)cc(=O)cc1-c1ccccc1`, the growth in the test with NCI-H23 lung was 73.8%; with NCI-H226 lung it was 101%; in the test with HOP-62 NSCLC, 98.3%; in the test on NCI-H460 lung, 37.8%; in the test on HOP-92 NSCLC, 90.3%; in the test with NCI-H522 lung, 56.4%. For the same molecule, the growth was 96.4% with A549/ATCC NSCLC; 106% in the test with 786-0 renal; 96.9% with COLO 205 colon; 3.58% (active) with DU-145 prostate; 99.8% in the test on K-562 leukemia; 122% with MALME-3M melanoma. The growth with MDA-MB-231 breast is 88.8%; in the test on RXF 393 renal it was 62%; with SF-268 CNS, 89.9%; in the test on SF-295 CNS, 93.7%; in the test on SF-539 CNS it was 111%; in the test on UACC-257 melanoma, 95.1%. The growth in the test with M14 melanoma is 97.7%.

On to `COc1cc2c(cc1O)C(=O)CCCC2`, for which the growth with NCI-H23 lung is 91.8%; with NCI-H226 lung, 102%; in the test on NCI-H322M lung, 102%; in the test with HOP-62 NSCLC it was 91.5%; in the test on HOP-92 NSCLC, 82.9%; in the test with NCI-H522 lung, 70.6%. The growth was 110% with A549/ATCC NSCLC; 94.9% with 786-0 renal; 143% with COLO 205 colon; 117% in the test on DU-145 prostate; 124% in the test with K-562 leukemia; 108% in the test on MALME-3M melanoma. The growth with MDA-MB-231 breast is 108%; with RXF 393 renal, 105%; in the test with SF-268 CNS, 90.3%; in the test with SF-295 CNS, 83.8%; in the test on SF-539 CNS it was 99.6%; with UACC-257 melanoma, 121%. Also, the growth in the test with M14 melanoma is 97.2%.

Regarding `CNc1ccc(Cl)cc1S(=O)(=O)c1ccccc1[N+](=O)[O-]`, the growth was 87.9% and 98.3% in the test on NCI-H23 lung; 114% and 103% with NCI-H226 lung; 147% and 94.8% with HOP-62 NSCLC; 93% and 100% with HOP-92 NSCLC; 78.3% and 75% in the test with NCI-H522 lung; 23.3% and 94.4% in the test on A549/ATCC NSCLC. Further, the growth with 786-0 renal is 116% and 100%; in the test with COLO 205 colon it was 117%; in the test with DU-145 prostate it was 105%; in the test on K-562 leukemia, 55.7% and 73.3%; with MALME-3M melanoma, 78.2% and 91.1%; in the test with MDA-MB-231 breast, 77.7% and 97%. Besides, the growth was 25.1% and 126% in the test on RXF 393 renal; 106% and 90.6% in the test with SF-268 CNS; 108% and 104% with SF-295 CNS; 86.4% and 98.3% in the test with SF-539 CNS; 75.7% and 89.8% in the test with UACC-257 melanoma; 115% and 83.4% in the test on M14 melanoma.

In the case of `COc1ccc(-n2[nH]c3c(cnc4ccccc43)c2=O)cc1`, the growth with NCI-H23 lung is 73.1% and 95.9%; with NCI-H226 lung, 103% and 95.3%; in the test with HOP-62 NSCLC, 100% and 94.5%; in the test on NCI-H460 lung, 103% and 108%; in the test with HOP-92 NSCLC, 99.8% and 102%; with NCI-H522 lung it was 89.2%. In addition, the growth with A549/ATCC NSCLC was 92.4% and 102%; in the test with 786-0 renal it was 77.7% and 91.3%; in the test with COLO 205 colon, 137% and 119%; with DU-145 prostate it was 95.8% and 101%; with K-562 leukemia, 112% and 90.7%; in the test with MALME-3M melanoma, 63.7% and 105%. The growth is 119% with MDA-MB-231 breast; 110% and 98.3% in the test with RXF 393 renal; 103% and 106% with SF-268 CNS; 86.9% and 92.7% in the test on SF-295 CNS; 87.8% and 93.4% in the test on SF-539 CNS; 109% in the test with UACC-257 melanoma. For the same molecule, the growth in the test with M14 melanoma is 92.3% and 104%.

Regarding `S=c1ccc2ccccc2[nH]1`, the growth is 107% and 101% in the test on NCI-H23 lung; 90.2% and 104% in the test on NCI-H226 lung; 92.2% and 93.3% in the test with HOP-62 NSCLC; 107% in the test on NCI-H460 lung; 86.5% and 94.5% in the test on HOP-92 NSCLC; 93.3% and 89.6% with NCI-H522 lung. Besides, the growth with A549/ATCC NSCLC was 95.7% and 94.4%; in the test on 786-0 renal, 107% and 106%; in the test with COLO 205 colon, 94.3% and 114%; with DU-145 prostate it was 115% and 111%; in the test with K-562 leukemia, 90.7% and 103%; in the test with MALME-3M melanoma it was 85.9% and 98.5%. The growth in the test on MDA-MB-231 breast was 93.9% and 100%; with RXF 393 renal, 106% and 105%; in the test on SF-268 CNS it was 107% and 99.7%; in the test on SF-295 CNS it was 104% and 109%; in the test with SF-539 CNS, 97.9% and 102%; in the test with UACC-257 melanoma, 101% and 92.3%. In addition, in the test on M14 melanoma, the growth is 99.6% and 107%.

With `Oc1cccnc1CN1CCOCC1`, the growth was 110% and 95.7% in the test on NCI-H23 lung; 99.1% and 95.7% with NCI-H226 lung; 96.6% and 92.7% with HOP-62 NSCLC; 88.4% and 84.8% in the test with HOP-92 NSCLC; 93.8% and 120% with NCI-H522 lung; 102% and 96.5% in the test on A549/ATCC NSCLC. For the same molecule, the growth in the test with 786-0 renal is 105% and 101%; in the test on COLO 205 colon, 102% and 110%; in the test on DU-145 prostate, 108% and 116%; in the test on K-562 leukemia it was 108% and 105%; in the test with MALME-3M melanoma, 106%; in the test on MDA-MB-231 breast, 104% and 86.9%. In addition, the growth with RXF 393 renal is 114% and 112%; with SF-268 CNS, 106% and 116%; in the test with SF-295 CNS it was 111% and 105%; with SF-539 CNS, 92.6% and 94.9%; in the test on UACC-257 melanoma, 99.6% and 98.2%; in the test on M14 melanoma, 109% and 103%.

Regarding `Cn1c(N)c(N=O)c(=O)n(C)c1=O`, the growth was 96.2% with NCI-H23 lung; 115% and 104% in the test on NCI-H226 lung; 113% and 88.7% with NCI-H322M lung; 101% and 108% in the test on HOP-62 NSCLC; 103% with HOP-92 NSCLC; 97% and 73.4% with NCI-H522 lung. Moreover, the growth in the test with A549/ATCC NSCLC was 106% and 96.8%; in the test on 786-0 renal it was 108% and 103%; in the test with COLO 205 colon it was 107% and 117%; in the test with DU-145 prostate, 108% and 102%; in the test on K-562 leukemia, 86.8% and 108%; with MALME-3M melanoma it was 115% and 90.9%. Moreover, the growth was 108% and 98.7% with MDA-MB-231 breast; 170% and 109% with RXF 393 renal; 94.6% and 90.7% in the test on SF-268 CNS; 105% and 103% with SF-295 CNS; 107% and 100% with SF-539 CNS; 101% in the test with UACC-257 melanoma. For the same molecule, the growth in the test with M14 melanoma was 100% and 96.7%.
